Compounds without any hit were thinned out: in the full panel of roughly 83,000, 20% have a hit.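 Values shown are percent growth following 48 h exposure of cells in 96-well plates to a single concentration of compound; below 10 was considered active.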 Unmarked numbers belong to inactive results. Active and inactive are the calls of the source.

The record followed here is PubChem BioAssay (NCI).

Some test systems named below: HCT-15 colon; HT29 colon; SNB-75 CNS; SNB-19 CNS; PC-3 prostate; SK-MEL-5 melanoma; UACC-62 melanoma; LOX IMVI melanoma; SK-MEL-28 melanoma; SK-MEL-2 melanoma; SN12C renal; UO-31 renal; TK-10 renal; ACHN renal; CAKI-1 renal; A498 renal; CCRF-CEM leukemia; MOLT-4 leukemia; EKVX NSCLC.
Holding throughout (experiment): NCI-60 one-dose screen, 48 h (100 = growth as untreated, 0 = no growth, -100 = all killed)
What all share (conditions): 10 µM

Turning to `COc1cc(CSc2nc3ccc(Cl)cc3c(=O)n2-c2ccccc2)cc(OC)c1OC`, the growth was 52.5% with HCT-15 colon; 67% in the assay with HT29 colon; 75.8% in the assay with SNB-75 CNS; 80.6% in the assay on SNB-19 CNS; 73.2% with PC-3 prostate; 81.3% with SK-MEL-5 melanoma. Besides, the growth in the assay with UACC-62 melanoma is 64.1%; with LOX IMVI melanoma, 79.3%; in the assay with SK-MEL-28 melanoma, 103%; in the assay on SK-MEL-2 melanoma, 77.5%; with SN12C renal it was 76%; in the assay with UO-31 renal it was 47.8%. For the same compound, the growth with TK-10 renal is 97.7%; in the assay on ACHN renal, 78.9%; in the assay with CAKI-1 renal, 73.9%; in the assay with A498 renal it was 81.7%; with CCRF-CEM leukemia it was 95.1%; in the assay on MOLT-4 leukemia, 69.8%.

Take `COc1cc2ccnc(C=O)c2cc1OC`: the growth in the assay on HCT-15 colon was 27.9%; with HT29 colon it was 20.9%; in the assay on SNB-75 CNS, 76.7%; in the assay with SNB-19 CNS, 88.3%; in the assay on PC-3 prostate, 90.7%; in the assay with SK-MEL-5 melanoma, 60.6%. Also, the growth is 74% in the assay on UACC-62 melanoma; 41.8% with LOX IMVI melanoma; 79.5% in the assay on SK-MEL-28 melanoma; 83.2% in the assay on SK-MEL-2 melanoma; 77.8% in the assay on SN12C renal; 13.8% with UO-31 renal. For the same compound, the growth was 50.4% in the assay on TK-10 renal; 51.2% in the assay with ACHN renal; 47.5% with CAKI-1 renal; 111% with A498 renal; -3.23% (active) in the assay on CCRF-CEM leukemia.

In the case of `CCN(CC)CC(O)Cc1ccc(OC)cc1` (stereo unspecified), the growth in the assay on HCT-15 colon is 108%; in the assay with HT29 colon it was 103%; in the assay on SNB-75 CNS, 102%; with SNB-19 CNS, 109%; in the assay with PC-3 prostate, 96.5%; with SK-MEL-5 melanoma, 100%. Besides, the growth is 111% in the assay on UACC-62 melanoma; 102% in the assay on LOX IMVI melanoma; 116% in the assay on SK-MEL-28 melanoma; 96% in the assay on SK-MEL-2 melanoma; 98.7% in the assay with EKVX NSCLC; 104% in the assay on SN12C renal. The growth in the assay with UO-31 renal was 103%; in the assay on TK-10 renal it was 96.5%; in the assay with ACHN renal, 108%; in the assay on CAKI-1 renal it was 101%; in the assay on A498 renal, 96.7%; in the assay on CCRF-CEM leukemia it was 98.9%.

As for `CCN(CCCNC(=O)Cc1cc(=O)oc2cc(N(C)C)ccc12)CCNc1ccnc2cc(Cl)ccc12`, the growth in the assay on HCT-15 colon was 83.2%; with HT29 colon, 18.6%; in the assay on SNB-75 CNS, 88.6%; with SNB-19 CNS, 91.5%; in the assay with PC-3 prostate, 78.7%; in the assay with SK-MEL-5 melanoma, 76.2%. In addition, the growth in the assay with UACC-62 melanoma is 98.7%; in the assay on LOX IMVI melanoma it was 66.4%; with SK-MEL-28 melanoma, 85%; with SK-MEL-2 melanoma, 117%; with EKVX NSCLC, 99.8%; with UO-31 renal it was 84.7%. Further, the growth with TK-10 renal is 87.4%; in the assay with ACHN renal, 78.6%; in the assay with CAKI-1 renal it was 106%; with A498 renal, 81.5%; in the assay with CCRF-CEM leukemia, 53.9%; with MOLT-4 leukemia, 44.4%.

As to `Clc1cc(Cl)c(Cl)c(-c2nc(-c3cccnc3)cs2)c1`, the growth is 87.1% in the assay with HCT-15 colon; 46.3% in the assay with HT29 colon; 91.7% in the assay on SNB-75 CNS; 103% with SNB-19 CNS; 88.5% with PC-3 prostate; 93.9% with SK-MEL-5 melanoma. In addition, the growth with UACC-62 melanoma is 77.5%; in the assay on LOX IMVI melanoma, 64.4%; in the assay on SK-MEL-28 melanoma it was 72.2%; with SK-MEL-2 melanoma, 99.3%; with EKVX NSCLC, 93.2%; in the assay on SN12C renal it was 94.2%. The growth in the assay with TK-10 renal is 82.6%; in the assay on ACHN renal, 61.5%; in the assay on CAKI-1 renal it was 48.7%; with A498 renal, 104%; in the assay with CCRF-CEM leukemia, 62.6%; with MOLT-4 leukemia, 56.9%.

Consider `CC(C)/C=N/NC(N)=S`, for which the growth is 90.6% with HCT-15 colon; 62.2% with HT29 colon; 81.3% with SNB-75 CNS; 98.3% with SNB-19 CNS; 55.1% in the assay with PC-3 prostate; 97.2% in the assay with SK-MEL-5 melanoma. The growth is 97.3% with UACC-62 melanoma; 96% in the assay with LOX IMVI melanoma; 99.2% in the assay with SK-MEL-28 melanoma; 103% in the assay on SK-MEL-2 melanoma; 85.5% in the assay on SN12C renal; 72.4% in the assay with UO-31 renal. The growth with TK-10 renal was 109%; with ACHN renal it was 90.6%; with CAKI-1 renal, 89%; in the assay on A498 renal it was 82.7%; in the assay with CCRF-CEM leukemia, 28.9%; in the assay on MOLT-4 leukemia it was 64.9%.

On to `COc1ccc(-n2nnc3c(sc4ccccc43)c2=O)cc1`, for which the growth is 102% in the assay with HCT-15 colon; 43.8% in the assay with HT29 colon; -9.25% (active) in the assay with SNB-75 CNS; 33.7% in the assay on SNB-19 CNS; 73% in the assay with PC-3 prostate; 74.5% in the assay with SK-MEL-5 melanoma. For the same compound, the growth in the assay on UACC-62 melanoma was 93.9%; in the assay on LOX IMVI melanoma, 74.4%; with SK-MEL-28 melanoma, 82.8%; in the assay on SK-MEL-2 melanoma, 77.1%; in the assay with SN12C renal, 61.9%; in the assay on UO-31 renal, 1.83% (active). The growth in the assay on TK-10 renal is 8.22% (active); in the assay on ACHN renal, -22.3% (active); with CAKI-1 renal, 36.6%; in the assay with A498 renal it was -2.38% (active); with CCRF-CEM leukemia, 89.9%; with MOLT-4 leukemia, 99.5%.

As to `Cc1cc2cc3c(=O)[nH]c(=O)cc-3n(CC(O)C(O)C(O)CO)c2cc1C` (stereo unspecified), the growth in the assay on HCT-15 colon was 105%; in the assay on HT29 colon, 110%; in the assay with SNB-75 CNS, 103%; in the assay on SNB-19 CNS, 114%; in the assay with PC-3 prostate it was 99.9%; in the assay with SK-MEL-5 melanoma, 110%. The growth is 112% with UACC-62 melanoma; 99.8% with LOX IMVI melanoma; 114% in the assay with SK-MEL-28 melanoma; 120% with SK-MEL-2 melanoma; 113% in the assay on SN12C renal; 99.2% with UO-31 renal. Moreover, the growth in the assay with TK-10 renal was 125%; in the assay on ACHN renal, 75.1%; in the assay on CAKI-1 renal, 87.9%; in the assay on A498 renal, 109%; in the assay on CCRF-CEM leukemia it was 105%; in the assay on MOLT-4 leukemia it was 99.8%.

As for `CCCCCC(=O)N1c2ccccc2NC2=C(C(=O)CC(c3ccc(OC)c(OC)c3)C2)C1c1ccc(C(F)(F)F)cc1` (stereo unspecified), the growth is 60.6% in the assay with HCT-15 colon; 88% with HT29 colon; 82.7% in the assay with SNB-75 CNS; 58.1% in the assay on SNB-19 CNS; 16.4% in the assay with PC-3 prostate; 18.8% in the assay on SK-MEL-5 melanoma. Besides, the growth in the assay with UACC-62 melanoma was 53.9%; with LOX IMVI melanoma, 60.8%; in the assay on SK-MEL-28 melanoma, 86.7%; with SK-MEL-2 melanoma, 47.8%; in the assay with SN12C renal, 62%; in the assay on UO-31 renal it was 44.9%. In addition, the growth with TK-10 renal was 64.4%; in the assay with ACHN renal, 58.3%; in the assay with CAKI-1 renal, 65.6%; with A498 renal, 57.2%; in the assay on CCRF-CEM leukemia, 43.5%; in the assay on MOLT-4 leukemia it was 37%.
